Measured potencies and affinities stand elsewhere.
Legend:
[1] = test system: Klebsiella pneumoniae; conditions: Concentration 20 uM; ASSAY_TEST Inhibition of Bacterial Growth; detection method Absorption (OD600); MEDIA CAMHB; plate type 384well; NBS; CORNING #3640; time 18 hr
[2] = test system: Candida albicans; conditions: 20 µM
[3] = test system: Cryptococcus neoformans; conditions: Concentration 20 uM; ASSAY_TEST Inhibition of Fungal Growth; detection method Resazurin; Absorption (OD600-OD570); plate type 384well; NBS; CORNING #3640

What does the source list for `Cl.Nc1c2c(nc3ccccc13)CCCC2` [TACRINE HYDROCHLORIDE]?
Inhibition [1]: 15.67%; Inhibition [2]: 1.65%; Inhibition [3]: -5.28%

Which results are given for `CCCCN1CCCC1CNC(=O)c1cc(C#N)c2ccccc2c1OC` (stereo unspecified) [NAFADOTRIDE]?
Inhibition [1]: 16.43%; Inhibition [2]: 4.38%; Inhibition [3]: -22.16%

For `CC(=O)C1(O)CCC2C3CC(C)C4=CC(=O)C=CC4(C)C3(F)C(O)CC21C` (stereo unspecified), which Inhibition [1] is on record?
Its Inhibition is 4.1%.

What about the Inhibition [2] of the same molecule?
The Inhibition was 2.21%.

And the Inhibition [3]?
Its Inhibition is -3.1%.

`NC(=O)N1c2ccccc2CC(=O)c2ccccc21` [OXCARBAZEPINE] was tested. Which Inhibition [1] did it give?
Its Inhibition is 3.69%.

What about the Inhibition [2] of the same molecule?
Its Inhibition is 2.7%.

What about the Inhibition [3] of the same molecule?
The Inhibition was -4.73%.

With `Nc1nc2c(ncn2COCCO)c(=O)[nH]1` [ACYCLOVIR] as the molecule, how does the Inhibition [1] read?
Its Inhibition is 6.29%.

And the Inhibition [2]?
Its Inhibition is 4.6%.

And the Inhibition [3]?
Its Inhibition is -1.27%.

Which Inhibition [1] does the source give for `COC(=O)[C@H](c1ccccc1Cl)N1CCc2sccc2C1` [CLOPIDOGREL] here?
Its Inhibition is 14.99%.

What about the Inhibition [2] of the same molecule?
The Inhibition was 2.18%.

What about the Inhibition [3] of the same molecule?
Its Inhibition is -8.15%.

Which Inhibition [1] does the source give for `CC[C@@]1(O)C(=O)OCc2c1cc1n(c2=O)Cc2cc3c(CN(C)C)c(O)ccc3nc2-1.Cl` [TOPOTECAN HYDROCHLORIDE] here?
The Inhibition was 17.31%.

What about the Inhibition [2] of the same molecule?
The Inhibition was 1.75%.

What about the Inhibition [3] of the same molecule?
The Inhibition was -3.31%.

Source: ChEMBL document CHEMBL4513141, “CO-ADD screening of NIH (USA) - Clinical Collection” (2021)
